TDP1 cell noCPT – qHTS for Inhibitors of human tyrosyl-DNA phosphodiesterase 1 (TDP1): qHTS in cells in absence of CPT; DT40 Tdp1-/- hTDP1 cells, no CPT, ATP luminescence, 48 h; Potency, µM (titrated, usually from 46.2 µM), inactives show at the highest dose activity change, negative = growth inhibition, hits mostly inhibitors; 15% of 420,000 active; further: potency means the concentration at half of the fitted maximal effect; nearly all actives have a fitted effect of over 55% in size
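Growth kinetics read by CellTiter-Glo luminescence after ≥48 hr at 37 °C. Cells: DT40 Tdp1-/- stably carrying human TDP1, 400 per well, compound exposure in the absence of CPT (DMSO vehicle).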
HT1080 IDH1KD tx – kills HT-1080 cells with IDH1 knockdown; 2% of 360,000 active; HT-1080 IDH1 knockdown viability, ATP luminescence, 48 h; Potency, µM (doses to about 46.1 µM), for inactives: top-dose activity, negative = toxicity, actives largely listed as cytotoxic;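 further: potency means the concentration at half of the fitted maximal effect; 0% = DMSO wells and -100% = cell-free medium wells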
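Using the IDH1-knockdown HT-1080 line run in the same batch and compound series as the NT line, viability after 48 h at 37 °C was determined by CellTiter-Glo luminescence and expressed as % activity.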
HT1080NT lethal – kills 2HG-producing HT-1080-NT fibrosarcoma cells; 1.6% of 360,000 active; AID 686970; Potency, µM (top dose mostly 46.1 µM), without a hit: at the top dose activity, negative = less viability, actives largely listed as cytotoxic; HT-1080-NT fibrosarcoma viability, CellTiter-Glo ATP luminescence, 48 h;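 further: NT is the 2HG producing partner of a matched IDH1 knockdown line; potency means the concentration at half of the fitted maximal effect; 0% = DMSO-treated cells and -100% = media-only wells without cells; nearly all actives have a fitted effect of over 55% in size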
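Fibrosarcoma NT cells, 750 per well in 5% FBS RPMI, were exposed to compound for 48 hours. Viability: CellTiter-Glo luminescence.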
IL1B secr inh – inhibitors of inflammasome signaling (IL-1 beta secretion); THP-1 LPS/ATP IL-1B secretion, AlphaLISA, 16 h; hits give low values; activity change, % at 57.5 µM; 4.7% of 360,000 active; AID 743279; in the data active means activity change below about -50%; inconclusive means mostly about -30% to -49%
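THP-1 cells pretreated 1 hr with compounds (up to 57.5 uM final), then stimulated with LPS (250 ng/mL final) plus ATP (1.25 mM final); secreted IL-1B measured by AlphaLISA after 16 hr, decreased signal indicating inhibition.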
DT40 TDP1 CPT – DT40-hTDP1 cell growth loss with CPT; chicken DT40 Tdp1-/-;hTDP1 cells + 20 nM CPT, ATP luminescence, 48 h; Potency, µM (titrated, usually from 46.2 µM), for inactives: top-dose activity change, negative = growth inhibition, hits mostly inhibitors; 12% of 420,000 active; AID 686979; further: potency means the concentration at half of the fitted maximal effect; nearly all actives have a fitted effect of over 55% in size
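Chicken DT40 Tdp1-/- cells complemented with human TDP1, 400 cells/well, exposed to compounds plus 20 nM camptothecin for at least 48 h at 37 C; viability read as ATP content by CellTiter-Glo luminescence.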
Numbers without * were called inactive; [ ] = dose if it differs, or a comment. Only some compounds are listed: those with a hit (about 19% of all), similar ones and a draw of the others. Unless noted, the call rests on the fitted dose curve; in most records, active means well fitted curve in the direction sought with a large enough effect; inconclusive means small, poorly fitted or top-dose-only effect, or another doubt; inactive means no such curve, though single readings can be large; an effect the other way counts as inactive or inconclusive. Unless noted, on the % scale 0 is the no-effect control and ±100 the full control effect.

For Cc1ccc(-n2c(=O)c3c(c4cc(C)ccc4n3C)n(CC(=O)Nc3cc(C)cc(C)c3)c2=O)cc1 the results were TDP1 cell noCPT -14% and DT40 TDP1 CPT 1%.
For c1ccc(C[C@H]2CN=C(Nc3ccccc3)N2CC2CCC2)cc1 the results were TDP1 cell noCPT inconclusive, HT1080 IDH1KD tx -24%, HT1080NT lethal -5%, IL1B secr inh -9 and DT40 TDP1 CPT inconclusive.
CCNC(=S)N/N=C(\C)c1cc2ccccc2o1 was read as TDP1 cell noCPT inconclusive, HT1080 IDH1KD tx 9%, HT1080NT lethal 10%, IL1B secr inh -52* and DT40 TDP1 CPT inconclusive.
For O=C(C1CCOC1)N1CCOc2ccc(CN3CCC(Oc4cccnc4)CC3)cc2C1 (stereo not drawn) the results were TDP1 cell noCPT -10% and DT40 TDP1 CPT -13%[9.04 µM].
For Cc1sc2nc(CN3CCCC3)nc(N3CCN(S(=O)(=O)c4cccs4)CC3)c2c1C the results were TDP1 cell noCPT 18µM*, HT1080 IDH1KD tx 16µM*, HT1080NT lethal inconclusive, IL1B secr inh inconclusive and DT40 TDP1 CPT inconclusive.
`NC1(C(=O)O)CCCCC1c1ccccc1` (stereo not drawn) gave TDP1 cell noCPT 1%, HT1080 IDH1KD tx 2%, HT1080NT lethal 4%, IL1B secr inh 9 and DT40 TDP1 CPT -9%.
CCOCCCN(C(=O)Cn1nnc(-c2ccc(C)o2)n1)C(C(=O)NC1CCCC1)c1ccc(C)o1 (stereo not drawn) was read as TDP1 cell noCPT inconclusive, HT1080 IDH1KD tx 5%, HT1080NT lethal -2%, IL1B secr inh -52* and DT40 TDP1 CPT inconclusive.
`Cc1ccc2oc(C(=O)Nc3cc(C)on3)c(C)c2c1` gave TDP1 cell noCPT 5.8µM*, HT1080 IDH1KD tx 10%, HT1080NT lethal -1%, IL1B secr inh -8 and DT40 TDP1 CPT -7%.
`CCCN1CCC(NC(=O)C2CCCCC2C(=O)O)CC1` (stereo not drawn) gave TDP1 cell noCPT 6%, HT1080 IDH1KD tx 18%, HT1080NT lethal 17%, IL1B secr inh 3 and DT40 TDP1 CPT 1%.
CCn1nccc1NC(=O)c1ccc2sc([C@@H]3O[C@H](CO)[C@H](O)[C@H](O)[C@H]3O)nc2c1 was read as TDP1 cell noCPT 3%, HT1080 IDH1KD tx 1%, HT1080NT lethal 0%, IL1B secr inh 2 and DT40 TDP1 CPT 1%.
For CN(C)S(=O)(=O)c1ccc(S(=O)(=O)N(CC(=O)Nc2ccccc2)Cc2ccco2)cc1 the results were TDP1 cell noCPT -25%, HT1080 IDH1KD tx -10%, HT1080NT lethal -5%, IL1B secr inh 11 and DT40 TDP1 CPT -22%.
For CN(C)C1=NC[C@H](Cc2ccccc2)N1CCCCc1ccccc1 the results were TDP1 cell noCPT 21µM*, HT1080 IDH1KD tx -21%, HT1080NT lethal -28%, IL1B secr inh inconclusive and DT40 TDP1 CPT inconclusive.
`CC(N)c1csc(NC(=O)c2cc(C(C)(C)C)nn2Cc2ccccc2)n1` (stereo not drawn) gave TDP1 cell noCPT 21µM*, HT1080 IDH1KD tx inconclusive, HT1080NT lethal 18µM*, IL1B secr inh -55* and DT40 TDP1 CPT 18µM*.
For O=C(NCc1cccnc1)c1cc(C2CCCN(S(=O)(=O)c3cccc4cccnc34)C2)on1 (stereo not drawn) the results were TDP1 cell noCPT 21µM*, HT1080 IDH1KD tx 5%, HT1080NT lethal 5%, IL1B secr inh 8 and DT40 TDP1 CPT 23µM*.
Screening CS(=O)(=O)N1CCC2(CC1)CN(C(=O)Nc1cccc(C#N)c1)C2 returned TDP1 cell noCPT 4% and DT40 TDP1 CPT -1%.
For COc1ccc(-c2ccc(C(=O)N3CCOCC3)c3occc23)c(C)c1 the results were TDP1 cell noCPT 18µM*, HT1080 IDH1KD tx inconclusive, HT1080NT lethal -14%, IL1B secr inh 16 and DT40 TDP1 CPT 15µM*.
O=C(NCC1(N2CCOCC2)CCCC1)c1cnn(-c2nccc(-c3ccco3)n2)c1C1CC1 was read as TDP1 cell noCPT -29% and DT40 TDP1 CPT inconclusive.
CN(C)CCCNc1nc(-c2ccccc2)nc2ccccc12 was read as TDP1 cell noCPT -15%, HT1080 IDH1KD tx inconclusive, HT1080NT lethal -25%, IL1B secr inh inconclusive and DT40 TDP1 CPT 27%.
Screening CCNC(=O)COc1cccc(C(=O)NCc2ccccc2)c1 returned TDP1 cell noCPT -14%, HT1080 IDH1KD tx 7%, HT1080NT lethal 1%, IL1B secr inh 5 and DT40 TDP1 CPT -3%.
Screening CCC(=O)Nc1ccc2oc(-c3cccc(C)c3)nc2c1 returned TDP1 cell noCPT 5.8µM*, HT1080 IDH1KD tx inconclusive, HT1080NT lethal -6%, IL1B secr inh -21 and DT40 TDP1 CPT 7.3µM*.
Screening COc1ccc2nc(N(CCN(C)C)C(=O)c3ccc4ncsc4c3)sc2c1 returned TDP1 cell noCPT -19%, HT1080 IDH1KD tx 0%, HT1080NT lethal -7%, IL1B secr inh 18 and DT40 TDP1 CPT -2%.
Screening CC1CCC(CN2C(Nc3ccccc3)=NC[C@@H]2C)CC1 (stereo partly drawn) returned TDP1 cell noCPT inconclusive, HT1080 IDH1KD tx 5%, HT1080NT lethal 11%, IL1B secr inh 0 and DT40 TDP1 CPT 18µM*.
`CC(C)N(C(=O)CS(=O)(=O)c1ccc(Cl)c(Cl)c1)C(C)C` gave TDP1 cell noCPT inconclusive, HT1080 IDH1KD tx 2%, HT1080NT lethal 13%, IL1B secr inh -13 and DT40 TDP1 CPT -17%.
CC(C)N(C)c1ncnc2c1ncn2[C@H]1CN(Cc2ccc(-c3ccccc3)cc2)C[C@@H](CO)O1 was read as TDP1 cell noCPT 6.5µM*, HT1080 IDH1KD tx inconclusive, HT1080NT lethal 23µM*, IL1B secr inh -13 and DT40 TDP1 CPT 7.3µM*.
For COc1ccc(CCNC(=O)c2ccc(-c3cccc([N+](=O)[O-])c3)o2)cc1OC the results were TDP1 cell noCPT 21µM*, HT1080 IDH1KD tx -16%, HT1080NT lethal -11%, IL1B secr inh -29 and DT40 TDP1 CPT inconclusive.
For Cc1cccc(NC(=O)CSc2ncc3c(n2)-c2ccccc2N(Cc2ccc(F)cc2)S3(=O)=O)c1C the results were TDP1 cell noCPT -25% and DT40 TDP1 CPT inconclusive.
COc1ccc(N2CCN(c3nc(NCCc4ccc(OC)c(OC)c4)nc(OC)n3)CC2)cc1 was read as TDP1 cell noCPT 4.6µM*, HT1080 IDH1KD tx inconclusive, HT1080NT lethal inconclusive, IL1B secr inh inconclusive and DT40 TDP1 CPT 6.5µM*.
COc1ccc(CNC(=O)C2(C)Cc3c(-c4ccc5c(c4)OCO5)ccnc3O2)cc1OC (stereo not drawn) was read as TDP1 cell noCPT 16µM*, HT1080 IDH1KD tx inconclusive, HT1080NT lethal -16%, IL1B secr inh 24 and DT40 TDP1 CPT inconclusive.
Screening CCC1COCCS(=O)(=O)N1Cc1ccc(C)cc1 (stereo not drawn) returned TDP1 cell noCPT -5%, HT1080 IDH1KD tx 16%, HT1080NT lethal 22%, IL1B secr inh 10 and DT40 TDP1 CPT inconclusive.

Screening data from PubChem.
